Source: PubChem (several laboratories)
Hits are enriched below; roughly 0.97% of the tested compounds scored in any of these assays.
SK-BR-3 tox 24h = SK-BR-3 proliferation inhibitors, primary screen, cell-based, human, 24 h; SK-BR-3 viability, CellTiter-Glo ATP luminescence; active compounds read low; viability, % at 10 µM; 41,000 compounds, 0.47% hits;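 active = viability at or below the median of all test compounds minus 3 SD, in both replicates if run twice, cut at about 45% in these data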;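 note: 100% = median untreated cell wells and 0% = median positive control drug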
Htt clearance = clearance of mutant huntingtin inclusions, primary screen, imaging, HeLa Exon1htt(103Q)mCFP, confocal imaging; inhibition, % at 1.5 µM; aggregate imaging; zero = plate's median compound well; 47,000 compounds, 0.42% hits;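 active = inhibition of aggregate fluorescence above about 70%, also judged a hit by eye on the cell image, limit read from the data, passing the limit was not always enough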;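 note: cells exposed to compound for three days before fixation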
Her2 expr inh = inhibitors of Her2 protein expression, primary screen, SKBR-3 cells, AlphaScreen, 66K library. HER2 level % of control, % at 10 µM. SKBR-3 HER2 protein level, 18-24 h; active compounds read low. 65,000 compounds, 0.69% hits;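 active = HER2 level under 5% of the carrier-only control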;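 note: 100% = DMSO carrier and 0% = 500 nM PU-H71 HSP90 inhibitor; lower value means stronger loss of Her2 protein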
* marks the source's active call; other numbers are inactive results; x = no result shown.

SMILES | SK-BR-3 tox 24h | Htt clearance | Her2 expr inh
COC(=O)c1sccc1-c1ccc(/C=N/OC(=O)c2ccccc2)o1 | x | -4 | x
Cc1ccc(S(=O)(=O)NCCN=C(CN2CCCC2)NS(=O)(=O)c2ccc(C)cc2)cc1 | 126 | x | 79
CCC(C)NC(=O)c1cnn2c1NC(c1ccc3c(c1)OCO3)CC2C(F)(F)F (configuration not stated) | 73 | -33 | -29*
CCOCCCn1c(C)nc2c(c1=O)c1nc3ccccc3nc1n2CCC1=CCCCC1 | 12* | x | -22*
C1COC(NC(C2CC2)C2CC2)=N1 | 97 | x | 71
Cc1ccccc1-c1nc(CN2CCC(C(=O)NCCC3=CCCCC3)CC2)c(C)o1 | x | x | -16*
COc1ccc(NC(=O)CN(c2ccc(C)cc2)S(C)(=O)=O)c(OC)c1 | x | 1 | 85
Cc1cc(C)nc(NC(=O)CN2C(=O)c3ccccc3C2=O)n1 | x | 8 | 145
CCN(CCNC(=O)C1CCN(Cc2nc(-c3ccc(Cl)cc3)oc2C)CC1)c1ccccc1 | x | x | -17*
CC1CCN(Cc2ccc(-c3nn[nH]n3)cc2)CC1 | x | -17 | 74
c1cc(CNC2=NCCCCC2)ccn1 | x | x | 96
O=C(CCCN1C(=O)c2ccccc2C1=O)OC1CSCC1NC(=O)c1ccccc1 (configuration not stated) | x | 44 | x
CN(C)C=Nc1c(Br)cc(Br)c2nonc12 | 133 | 91* | 58
COC(=O)n1c(=O)oc2cc(S(=O)(=O)N3CCOCC3)ccc21 | 84 | x | 81
COc1ccc(C2c3c(oc4c(C)cc(C)cc4c3=O)C(=O)N2Cc2cccnc2)cc1OC (configuration not stated) | 51 | x | 102
CCOC(=O)c1sc2nccc(N(C)C)c2c1N=CNOC | x | 73* | x
CCCn1c(=O)c2ccccc2n2c(SCC(=O)c3ccccc3)nnc12 | x | -17 | 103
CC(C)(C)OC(=O)N[C@@H](Cc1ccccc1)c1nnc(S(=O)(=O)Cc2ccccc2)o1 | 98 | x | 81
Cc1ccc(NS(C)(=O)=O)c(C(=O)c2ccccc2)c1 | x | -9 | x
O=C1C(=O)N(Cc2cccnc2)C(c2ccccn2)/C1=C(/O)c1ccc(F)cc1 (configuration not stated) | 105 | x | 122
CCOC(=O)c1c(NC(=O)CSc2nc3c(c(=O)n(C)c(=O)n3C)n2CC)sc(C)c1C | 44* | x | 16
O=C(c1ccc(F)cc1)C(CN1CCOCC1)c1ccccc1 (configuration not stated) | 22* | 33 | -19*
Cc1cc(N)n(-c2ccccc2)n1 | 96 | -38 | 116
CCOC(=O)N1CCN(CCC(=O)Nc2ccc(OC(F)(F)F)cc2)CC1 | 37* | 36 | 110
COc1ccc(CCNC(=O)C2CCN(Cc3nc(-c4ccccc4C)oc3C)CC2)cc1OC | x | x | 80
SMILES | SK-BR-3 tox 24h | Htt clearance | Her2 expr inh
COCC(C)n1c(C)cc(C(=O)COC(=O)c2c(C)nn(-c3ccccc3)c2C)c1C (configuration not stated) | x | -18 | 96
Cc1cc2ccccc2c(=O)n1CC(=O)NCC(=O)N(C)C1CCCCC1 | x | 15 | x
Cc1c(-c2ccco2)[n+](=O)c2c(n1[O-])CCCCC2 | 93 | -60 | 79
COc1cc2[nH]c(=O)n(CCC(=O)N3CCN(c4cc(Cl)ccc4C)CC3)c(=O)c2cc1OC | 8.5* | x | -23*
COc1ccc(CCNc2oc(COc3ccccc3F)nc2C#N)cc1 | 103 | x | -30*
O=C(Cc1c[nH]c2ccccc12)NCc1ccc2c(c1)OCO2 | 91 | x | 73
CCN1CCN(S(=O)(=O)c2ccc(S(=O)(=O)N(CC)Cc3ccccc3)cc2)CC1 | 63 | x | 88
CCOc1ccc(C2c3c(oc4ccccc4c3=O)C(=O)N2c2ccc(C)cn2)cc1OC (configuration not stated) | x | x | 104
O=C1C2=C(Nc3ccccc3SC2c2ccco2)c2ccccc21 (configuration not stated) | x | 74* | 82
O=C(O)c1ccccc1NS(=O)(=O)c1cccc2cccnc12 | 104 | 77* | 94
O=C(NC1CCCCCCC1)c1ccc2c(c1)N(Cc1ccc(F)cc1)C(=O)CS2=O (configuration not stated) | x | 6 | 72
Cc1nnc(-n2ncc(C#N)c2N)c2nn(-c3ccccc3F)c(C)c12 | x | 15 | x
COc1ccc(-c2nnc(SCC(=O)c3cc(C)n(Cc4cccs4)c3C)o2)cc1 | x | 15 | 52
O=C(c1csc2c1CCCCC2)N1CCN(c2ncccn2)CC1 | x | 23 | 75
Cn1c(SC2=CS(=O)(=O)c3ccccc32)nc2ccccc21 | 108 | 9 | -22*
CCCn1cnc2c(c1=O)c1nc3ccccc3nc1n2CCC1=CCCCC1 | 95 | -6 | 102
CCOc1cc2[nH]c(=O)n(CCC(=O)N3CCN(c4ccccc4OC)CC3)c(=O)c2cc1OCC | x | 23 | 97
COC(=O)Nc1ccc2ncn(C)c(=O)c2c1 | x | -11 | x
